RecA splice inh: blocks M. tuberculosis RecA intein splicing | cell-free RecA intein splicing, fluorescence | inhibition, % (test concentration not listed) | hit rate 0.75% among 290,000 | AID 2221; in the data active = inhibition above about 30%;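 also: 0% = vehicle wells and 100% = reference inhibitor control wells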
Mtb FBA inh: inhibits M. tuberculosis FBA enzyme; P9WQA3; purified M. tuberculosis FBA, fluorescence read-out; inhibition, % at 1 µM; hit rate 2.3% among 360,000; AID 588726; in the data active = inhibition above about 27%;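 also: 0% = vehicle and 100% = reference inhibitor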
Target sequence (P9WQA3 whole entry, looked up): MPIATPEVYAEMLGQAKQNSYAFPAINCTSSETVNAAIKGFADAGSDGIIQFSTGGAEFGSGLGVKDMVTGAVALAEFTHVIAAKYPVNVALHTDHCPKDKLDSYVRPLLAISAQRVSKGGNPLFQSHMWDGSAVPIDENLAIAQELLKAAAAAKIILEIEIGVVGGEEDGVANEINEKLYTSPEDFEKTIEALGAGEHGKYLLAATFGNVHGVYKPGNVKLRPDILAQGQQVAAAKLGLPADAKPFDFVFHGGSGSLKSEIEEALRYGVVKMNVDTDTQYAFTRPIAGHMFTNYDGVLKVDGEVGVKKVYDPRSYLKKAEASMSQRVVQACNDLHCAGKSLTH
BJeLR viability: kills HRASV12-expressing BJeLR cells; BJeLR (HRASV12) viability, CellTiter-Glo ATP luminescence, 48 h; inhibition, % (concentration not given with the values); hit rate 0.17% among 300,000; in the data active = inhibition above about 50%
PrPC surface inh: inhibitors of human cell surface prion protein PrPC | AID 720596 | TR-FRET read-out | P04156 | inhibition, % at 13.8 µM | hit rate 0.43% among 370,000; in the data active = inhibition above about 24%; also: 0% = median of the test wells and 100% = reference compound wells
GDH-TPI counter: inhibits GDH-TPI coupling enzymes, artifact for Mtb FBA screen. hit rate 1.2% among 360,000. inhibition, % at 4.8 µM. GDH-TPI coupled enzyme counterscreen, NADH absorbance. AID 588335; in the data active = inhibition above about 30%;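 also: 0% = DMSO wells and 100% = wells lacking the enzyme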
PrPC confirm: confirmation of inhibitors of cell surface human prion protein | shares compounds with PrPC surface inh | inhibition, % at 13.8 µM | AID 743200 | hit rate 65% among 1,500 | cell surface PrPC level, TR-FRET; in the data active = inhibition above about 25%
LD9 tox: counter-screen for PrPc inhibitors: cytotoxicity in LD9 cells; hit rate 29% among 1,500; luminescence viability; inhibition, % at 13.8 µM; shares compounds with PrPC surface inh; in the data active = inhibition above about 9.5%
* marks the source's active call; other numbers are inactive results. An excerpt weighted towards active compounds, which were near 4.2% of everything screened.

`CCCc1cc(=O)oc2c(CN3CCCC3)c(O)ccc12` gave RecA splice inh -80.0, BJeLR viability -2.0, PrPC surface inh 1.7 and GDH-TPI counter 20.1.
For O=C(Cc1ccccc1)NNc1ccc2ccccc2c1 the results were Mtb FBA inh 3.2, BJeLR viability 13.1, PrPC surface inh 29.5*, GDH-TPI counter 1.6, PrPC confirm 13.3 and LD9 tox -0.5.
Screening COc1ccccc1/C=N/NC(=O)c1cc2c(ccc3ccccc32)o1 returned RecA splice inh -1.4, Mtb FBA inh 11.8, BJeLR viability 3.6, PrPC surface inh 1.9 and GDH-TPI counter 22.1.
`CC(=O)Nc1ccc(Sc2ccc([N+](=O)[O-])o2)cc1` gave Mtb FBA inh -3.6, PrPC surface inh 69.5*, GDH-TPI counter 10.2, PrPC confirm 28.7* and LD9 tox 22.2*.
Cc1nn(C(C)C(=O)O)c(=O)c2c1sc1ccccc12 (stereo unspecified) was read as RecA splice inh -1.4, Mtb FBA inh 1.2, BJeLR viability 7.8, PrPC surface inh 45.3*, GDH-TPI counter 4.7, PrPC confirm 59.6* and LD9 tox -9.3.
`C[C@H]1CCCC(=O)CCCCCc2cc(O)cc(O)c2C(=O)O1` gave RecA splice inh 0.0, Mtb FBA inh 1.5, BJeLR viability 6.2, PrPC surface inh -1.3 and GDH-TPI counter 1.6.
`O=C(CSc1ncnc2ccccc12)NCCCO` gave RecA splice inh 6.7, Mtb FBA inh 3.4, BJeLR viability 3.9, PrPC surface inh 36.1*, GDH-TPI counter 5.4, PrPC confirm 31.7* and LD9 tox -6.9.
`O=C(CN1C(=O)CCSc2ccccc21)Nc1ccc(Cl)cc1` gave PrPC surface inh -3.9.
Screening Nc1nc(F)nc2c1ncn2[C@@H]1O[C@H](COP(=O)(O)O)[C@@H](O)[C@@H]1O returned PrPC surface inh 0.1.
`CCOC(=O)[C@]12CCCC3=C1N(CCC3)C(=O)[C@@H](CC(=O)N1CCC(c3ccccc3)CC1)C2` gave PrPC surface inh 1.2.
`C[C@H](O)[C@@H]1C(=O)N2CCc3c([nH]c4ccccc34)[C@@H]2C[C@@H]1N(C)C(=O)Nc1ccc(Br)cc1` gave PrPC surface inh -5.6.
Screening C#CCNC[C@@H]1CSCCS(=O)(=O)N1 returned PrPC surface inh -3.5.
CCC(NC(=O)Nc1nnc(C(F)(F)F)s1)(C(F)(F)F)C(F)(F)F was read as RecA splice inh 1.7, Mtb FBA inh 0.0, BJeLR viability 28.3, PrPC surface inh 58.5*, GDH-TPI counter 6.7, PrPC confirm 74.5* and LD9 tox 54.0*.
Screening CCOC(=O)CSc1nc(-c2ccccc2)nc2ccc(F)cc12 returned RecA splice inh 0.1, Mtb FBA inh -0.7, BJeLR viability -4.8, PrPC surface inh 26.1*, GDH-TPI counter 11.0, PrPC confirm 104.6* and LD9 tox 4.8.
Cc1csc(NC(=O)c2cc3c(s2)CCCCC3)n1 was read as RecA splice inh 0.3, Mtb FBA inh -9.4, BJeLR viability 14.0, PrPC surface inh 25.3*, GDH-TPI counter 4.1, PrPC confirm 16.0 and LD9 tox 0.9.
Screening COc1ccccc1OCC(=O)OC/C(O)=C(\C#N)c1nc2ccccc2[nH]1 returned RecA splice inh 3.9, Mtb FBA inh 0.0, BJeLR viability -6.3, PrPC surface inh 30.8*, GDH-TPI counter 4.8, PrPC confirm 54.5* and LD9 tox 63.8*.
Screening COc1ccc(C(=O)C2CCN(c3ncnc4sccc34)CC2)cc1 returned PrPC surface inh 12.0.
CN(C(=O)CCn1nnc(-c2cccs2)n1)C1CCCCC1 was read as PrPC surface inh -6.0.
`Cc1nn(C(C)C(=O)Nc2ccccc2Cl)c(=O)c2nn(-c3ccccc3)c(C)c12` (stereo unspecified) gave RecA splice inh -0.8, Mtb FBA inh -0.7, BJeLR viability -9.4, PrPC surface inh 5.1 and GDH-TPI counter 6.3.
